Usually AC50 stands for the concentration giving half of the maximal activity seen.

“And” between values parts separate entries of the source, which are not always exact repeats. Equal entries are not always repeated. Records with an inconclusive call do not appear. Some structures have more than one record in an assay (separate samples or runs), and their calls can disagree. The source made the active and inactive calls. Rule for the calls, unless noted: active = hit-call score of the fitted dose curve at least 0.9, where 1 is the maximum; inconclusive = response in the unintended direction; inactive = score below 0.9.

A short description of experiment [1]: CCTE_Shafer_MEA_dev_per_network_spike_spike_number_mean: CCTE's Neural Network Formation Assay for Mean Number of Spikes in a Network Spike, Shafer Lab (AID 2284053; active = hit-call score of the fitted dose curve at least 0.9, where 1 is the maximum; inactive = score below 0.9;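 for AC50: fitted as decrease in spikes per network spike relative to DMSO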). The method in brief: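 First, rat cortical cells (1.5 x 10^5/well) were seeded onto MEA wells; second, dosing began at plating and was refreshed on DIV 5 and 9; finally, network-spike spike counts across DIV 5–12 were summarized as AUC.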

The nature of experiment [2]: CCTE_Shafer_MEA_dev_LDH: CCTE's Lactate Dehydrogenase Assay for Cytotoxicity in the Neural Network Formation Assay, Shafer Lab (AID 2284068).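 Note: exposure for twelve days from plating with re-dosing on DIV 5 and 9.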 In a few lines:
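Developing rat cortical networks on MEA plates are exposed to compound for 12 days from plating. LDH activity is measured spectrophotometrically, with DMSO as baseline.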

A short description of experiment [3]: CCTE_Shafer_MEA_dev_AB: CCTE's Alamar Blue Assay for Cytotoxicity in the Neural Network Formation Assay, Shafer Lab (AID 2284083).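 Note: resazurin reduction fluorescence as viability of cultured neurons; twelve days of exposure from plating with re-dosing on DIV 5 and 9.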 In a few lines:
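Cytotoxicity companion to the developmental MEA: primary rat cortical neurons, 12-day exposure starting day 0, compound refreshed DIV 5 and 9; resazurin fluorescence, fitted against DMSO vehicle.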

Experiment [4] can be described thus: CCTE_Shafer_MEA_dev_mutual_information_norm: CCTE's Neural Network Formation Assay for Mutual Information Normalization, Shafer Lab (AID 2284091; active = hit-call score of the fitted dose curve at least 0.9, where 1 is the maximum; inactive = score below 0.9;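 for AC50: mutual information between electrodes summarised as area under curve across four recording days; potency is for a decrease in mutual information relative to DMSO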). The method in brief:
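Primary rat cortical neurons on PEI-coated 48-well MEA plates, 1.5 x 10^5 cells/well, exposed from day 0 through day 12 with re-dosing at DIV 5 and 9. Mutual information between electrodes recorded days 5, 7, 9, 12; trapezoidal AUC, loss-of-signal fit versus DMSO.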

Experiment [5] in a line: UKN5_HCS_SBAD2_cell_viability: Viability Assessment in the University of Konstanz (UKN) Leist Lab Neurite Outgrowth Assay in human iPSC-derived immature Dorsal Root Ganglia Neurons (UKN5) (AID 2284056; active = hit-call score of the fitted dose curve at least 0.9, where 1 is the maximum; inactive = score below 0.9). The method in brief:
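iPSC-derived immature peripheral neurons (SBAD2) seeded on Matrigel with CHIR99021, SU5402 and DAPT, dosed 1 h later for 24 h. Viability from Hoechst H-33342 and calcein-AM live staining, high-content imaging; bidirectional fit versus DMSO.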

Experiment [6] can be described thus: CCTE_Shafer_MEA_acute_AB: CCTE's Alamar Blue Assay for Cytotoxicity in the Neural Acute Assay, Shafer Lab (AID 2284069).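 Note: active compounds lower the viability signal compared with DMSO wells.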 The method in brief: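 Cytotoxicity endpoint for acute MEA exposures of primary rat cortical neurons on day 13 or 15. Resazurin reduction is read fluorescently at 544/590 nm, with DMSO as the negative-control baseline.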
Experiment [7] in a line: UKN5_HCS_SBAD2_neurite_outgrowth: University of Konstanz (UKN) Leist Lab Neurite Outgrowth Assay in human iPSC-derived immature Dorsal Root Ganglia Neurons (UKN5) (AID 2284070; active = hit-call score of the fitted dose curve at least 0.9, where 1 is the maximum; inactive = score below 0.9). The conditions noted are these: actives raise or lower the signal. The method in brief:
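Read-out: calcein-AM-stained neurite area by high-content imaging, Hoechst H-33342 for viability, after 24 h exposure of iPSC-derived immature dorsal root ganglia neurons. Activity fitted in both directions relative to DMSO baseline.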

The nature of experiment [8]: UKN2_HCS_IMR90_neural_migration: University of Konstanz (UKN) Leist Lab Neural Crest Cell Migration Assay in human induced IMR90 Pluripotent Stem Cells (UKN2) (AID 2284204; active = hit-call score of the fitted dose curve at least 0.9, where 1 is the maximum; inactive = score below 0.9). The conditions noted are these: actives raise or lower the signal. The method in brief: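 iPSC-derived IMR90 neural crest cells seeded around stoppers on PLO/laminin/fibronectin; migration started in N2-S medium with EGF/FGF, compounds added after 24 h for 24 h. Migration into cell-free area imaged after calcein-AM/Hoechst staining; bidirectional fit versus DMSO.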

The nature of experiment [9]: CCTE_Shafer_MEA_acute_LDH: CCTE's Lactate Dehydrogenase Assay for Cytotoxicity in the Neural Acute Assay, Shafer Lab (AID 2284086).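 Note: active means LDH release rises above DMSO vehicle level.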 The method in brief: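 Rat cortical neurons cultured on microelectrode arrays; baseline 40-min recording, compound added, second 40-min recording; medium then sampled for released LDH (colorimetric kit, 490 nm). DMSO = negative control.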

Another experiment relates to DIO3 (gene 1735). Kind of experiment: CCTE_GLTED_hDIO3: CCTE's human Deiodinase 3 (DIO3) Inhibition Assay, Great Lakes Toxicology and Ecology Division (GLTED) Lab (AID 2284055).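 For AC50: potency is for inhibition seen as loss of released iodide signal.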 In a few lines: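 Absorbance from the Sandell-Kolthoff reaction reports iodide released by human DIO3 during a 3-hour incubation with chemical. Inhibition scored as signal loss against DMSO controls.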

On to `S=C1NCCN1`, for which the result in experiment [1], in experiment [2], in [3] and in experiment [4] was inactive.

Regarding `CC(=NC#N)N(C)Cc1ccc(Cl)nc1`, the call in [1], in [5], in [6], in experiment [7], in [3] and in experiment [4] was inactive. Also, in [8], the call was inactive.

For the compound `CC1=NNC(=O)N(/N=C/c2cccnc2)C1`, the call in experiment [1], in experiment [2], in [6], in experiment [3], in [9] and in [4] was inactive.

Consider `CC(C)=CC1C(C(=O)OCN2C(=O)C3=C(CCCC3)C2=O)C1(C)C` (stereo not given), for which the result (in experiment [1]; with DIO3 (gene 1735); in experiment [3]; in experiment [9]; in experiment [4]) was inactive. For the same compound, in experiment [2], the AC50 was 10 µM (active).

`CCOP(=S)(OCC)SCCSCC`: the call in experiment [1], in experiment [2], in experiment [3], in experiment [9] and in [4] was inactive.

In the case of `C=C(C)[C@H]1Cc2c(ccc3c2O[C@@H]2COc4cc(OC)c(OC)cc4[C@@H]2C3=O)O1`, the AC50 in experiment [1] was 0.0145 µM (active); in the experiment on DIO3 (gene 1735) it was 2.39 µM (active); in experiment [2] it was 16.4 nM (active) and 15.4 nM (active); in [3], 38.4 nM (active) and 57.1 nM (active); in experiment [4], 7.09 nM (active). Besides, the call in experiment [6] and in experiment [9] was inactive.

For the compound `COP(=O)(NC(C)=O)SC` (stereo not given), the outcome in experiment [1], in experiment [2], in experiment [6], in [9] and in experiment [4] was inactive. The half-maximal activity concentration (AC50) in experiment [9] was 0.00708 µM (active); in experiment [4] it was 15000 nM (active).

`O=[N+]([O-])c1cc(C(F)(F)F)c(Cl)c([N+](=O)[O-])c1Nc1ncc(C(F)(F)F)cc1Cl`: the half-maximal activity concentration (AC50) was 0.771 µM (active) in experiment [1]; 2.04 µM (active) in the experiment on DIO3 (gene 1735); 0.871 µM (active) in [2]; 1.01 µM (active) in experiment [3]; 328 nM (active) in experiment [4]; 0.638 µM (active) in experiment [8]. Further, the call in experiment [6] and in [9] was inactive.

In the case of `CCOP(=O)(NC(C)C)Oc1ccc(SC)c(C)c1` (stereo not given), the AC50 in experiment [1] was 61.4 µM (active); in experiment [2] it was 51 µM (active); in experiment [4], 36300 nM (active). For the same compound, the compound was classed as inactive in [1], in experiment [2], in experiment [6], in experiment [3], in experiment [9] and in experiment [4]. For the same compound, in experiment [8], the outcome was inactive.

Turning to `CCOP(=S)(OCC)Oc1cc(C)nc(C(C)C)n1`, the AC50 is 16.1 µM (active) in experiment [1], 50 µM (active) in [2], 50 µM (active) in [3] and 50000 nM (active) in experiment [4]. Further, the outcome in experiment [1], in experiment [3] and in [4] was inactive.

For the compound `CN(C)[C@@H]1C(=O)C(C(N)=O)=C(O)[C@@]2(O)C(=O)C3=C(O)c4c(O)cccc4[C@@](C)(O)[C@H]3[C@H](O)[C@@H]12`, the half-maximal activity concentration (AC50) in experiment [1] was 50 µM (active); in the experiment with DIO3 (gene 1735), 71.9 µM (active) and 25.6 µM (active) and 24.8 µM (active); in experiment [2] it was 77.7 µM (active); in experiment [3] it was 50 µM (active); in experiment [8], 116 µM (active). Moreover, the call in experiment [6], in experiment [9] and in experiment [4] was inactive.

Consider `CON=C(C(=O)OC)c1ccccc1CON=C(C)c1cccc(C(F)(F)F)c1`, for which the concentration at half-maximal activity (AC50) is 697 nM (active) and 542 nM (active) in experiment [1]; 326 nM (active) and 299 nM (active) in experiment [2]; 1.26 µM (active) and 437 nM (active) in [3]; 671 nM (active) and 812 nM (active) in experiment [4]; 15.2 µM (active) in experiment [8]. For the same compound, the compound was called inactive in experiment [6] and in experiment [9].

With `CSC1=N[C@@](C)(c2ccccc2)C(=O)N1Nc1ccccc1`, the compound was classed as inactive in experiment [1], in experiment [5], in [6], in [7], in [3] and in experiment [9]. In addition, the compound was called inactive in experiment [4]. Also, the AC50 in experiment [2] was 15 µM (active).

Take `CC(C)[C@H](C(=O)O[C@H](C#N)c1cccc(Oc2ccccc2)c1)c1ccc(Cl)cc1`: the AC50 in experiment [1] was 3.72 µM (active); in [3] it was 0.0209 µM (active); in [4], 189 nM (active). Further, the call in experiment [2] was inactive.

In the case of `CCOP(=S)(Oc1cnc(C(C)(C)C)nc1)OC(C)C` (stereo not given), the AC50 in experiment [1] is 67.3 µM (active) and 9.31 µM (active); in experiment [2], 77.4 µM (active) and 20.6 µM (active); in experiment [3], 80.1 µM (active) and 25.9 µM (active); in experiment [4], 80.9 µM (active) and 13.4 µM (active). In addition, the compound was classed as inactive in experiment [6], in experiment [9] and in experiment [8].

`CCOP(=S)(OCC)Oc1ccc([N+](=O)[O-])cc1`: the outcome in experiment [1], in experiment [2], in experiment [3] and in [4] was inactive.

The values above are taken from PubChem BioAssay (EPA / NIEHS).
